The text below walks through data of PubChem BioAssay (NCATS).

Inconclusive results are not listed. Unmarked numbers belong to inactive results. The source made the active and inactive calls. Calls come from the whole dose curve; as a rule, active = well fitted curve in the direction sought with a large enough effect; inconclusive = small, poorly fitted or top-dose-only effect, or another doubt; inactive = no such curve, though single readings can be large; an effect the other way counts as inactive or inconclusive.

For assay [1], the system named is KB-3-1. The assay can be described thus: Cytotoxic Profiling of Annotated Libraries Using Quantitative High-Throughput Screening (AID 1296008). Note: nearly all actives have a fitted effect of over 60% in size. Particulars: Five cell lines viability, CellTiter-Glo ATP luminescence, 48-72 h; max response: stronger effect = lower value. The essentials: (§1)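 Cytotoxicity was measured as CellTiter-Glo ATP luminescence, read after 10 min at room temperature. Compound treatment of the cells lasted 48 or 72 hr at 37 degrees Celsius in a qHTS format.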
(In general: ATP-based viability assays read luminescence as a measure of living cells.)

In assay [2] the test system is MCC-13. Nature of the assay: qHTS assay to identify novel small-molecules to repurpose for Merkel cell carcinoma treatment (AID 1296009). Note: nearly all actives have a fitted effect of over 60% in size. Particulars: MCC and control cell lines, CellTiter-Glo viability, 72 h; series mostly up to 46 µM. An outline of the steps: (§2)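 After compound transfer in DMSO, plates were kept 72 hr at 37 degree celsius. Luminescent ATP signal from CellTiter-Glo served as viability measure, normalized against DMSO and no-cell controls.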

Assay [3] relates to MCC-26. Described as above. Particulars: MCC and control cell lines, CellTiter-Glo viability, 72 h; series mostly up to 46 µM. The essentials: as §2
Assay [4] concerns MKL-1. The assay is described as above. Particulars: MCC and control cell lines, CellTiter-Glo viability, 72 h; series mostly up to 46 µM. An outline of the steps: as §2
In assay [5] the test system is MKL-2. Described as above. Particulars: MCC and control cell lines, CellTiter-Glo viability, 72 h; series mostly up to 46 µM. The essentials:
as §2

The test system of assay [6] is UISO. The assay is described as above. Particulars: MCC and control cell lines, CellTiter-Glo viability, 72 h; series mostly up to 46 µM. The essentials: as §2
Assay [7] has as its system WaGa. The assay is described as above. Particulars: MCC and control cell lines, CellTiter-Glo viability, 72 h; series mostly up to 46 µM. An outline of the steps:
as §2

Assay [8] has as its system C33A. Nature of the assay: Primary qHTS to identify gynecologic anti-cancer compounds using libraries of approved drugs and bioactive compounds (AID 1345084). Note: nearly all actives have a fitted effect of over 55% in size. Particulars: Gynecologic cancer cell panel viability, ATPlite luminescence, 48 h; series mostly up to 57.5 µM. The essentials:
(§3)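 In this quantitative HTS, cell killing is estimated from loss of ATP-dependent luciferase light. Cells see five compound concentrations over a 48 h exposure.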

Assay [9] deals with CAOV3. The assay is described as above. Particulars: Gynecologic cancer cell panel viability, ATPlite luminescence, 48 h; series mostly up to 57.5 µM. An outline of the steps: as §3
Assay [10] concerns CASKI. Described as above. Particulars: Gynecologic cancer cell panel viability, ATPlite luminescence, 48 h; series mostly up to 57.5 µM. The essentials:
as §3

Assay [11] has as its system Es-2. The assay is described as above. Particulars: Gynecologic cancer cell panel viability, ATPlite luminescence, 48 h; series mostly up to 57.5 µM. An outline of the steps:
as §3

Assay [12] deals with HeLa. Described as above. Particulars: Gynecologic cancer cell panel viability, ATPlite luminescence, 48 h; series mostly up to 57.5 µM. The essentials: as §3
Assay [13] relates to Hek293T. The assay is described as above. Particulars: Gynecologic cancer cell panel viability, ATPlite luminescence, 48 h, control line for the selectivity index; series mostly up to 57.5 µM. The essentials:
as §3

Assay [14] relates to JEG-3. The description is as above. Particulars: Gynecologic cancer cell panel viability, ATPlite luminescence, 48 h; series mostly up to 57.5 µM. An outline of the steps: as §3
For assay [15], the system named is OV90. Described as above. Particulars: Gynecologic cancer cell panel viability, ATPlite luminescence, 48 h; series mostly up to 57.5 µM. An outline of the steps: as §3
For assay [16], the system named is NIH3T3. Nature of the assay: Cytotoxic Profiling of Annotated Libraries Using Quantitative High-Throughput Screening (AID 1296008). Note: nearly all actives have a fitted effect of over 60% in size. Particulars: Five cell lines viability, CellTiter-Glo ATP luminescence, 48-72 h; max response: stronger effect = lower value. An outline of the steps:
as §1

The test system of assay [17] is HEK293T. The assay can be described thus: qHTS assay to identify novel small-molecules to repurpose for Merkel cell carcinoma treatment (AID 1296009). Note: nearly all actives have a fitted effect of over 60% in size. Particulars: MCC and control cell lines, CellTiter-Glo viability, 72 h; at 44.8 µM (top of the series) unless noted. An outline of the steps: as §2
% is set by controls: 0 for no effect and ±100 for the full control effect; potency is the fitted concentration of half-maximal effect.

Take `CC(=O)O[C@@H]1C(=O)O[C@@H]2[C@H]1OC(=O)[C@@H]2OC(C)=O`: the call in assay [1] was inactive. Also, the Potency entry in [2], in assay [3], in assay [4], in assay [5], in assay [6] and in assay [7] was “inactive” each time. The Potency result in [8], in [9], in assay [10], in assay [11], in assay [12] and in [13] was “inactive” throughout. Besides, the Potency result in [14] and in assay [15] was “inactive” each time.

As for `C[C@H](CN1CCCC1)C(=O)c1ccc(C(F)(F)F)cc1`, the max response in assay [1] was 4.58%; in [16], -14.5%. Moreover, the Potency entry in assay [2], in [3], in assay [4], in [6], in assay [7] and in [9] was “inactive” throughout. The Potency entry in assay [10], in assay [11], in assay [12], in assay [13], in assay [14] and in assay [15] was “inactive” in each case.

In the case of `CC(NCCC(c1ccccc1)c1ccccc1)c1ccccc1` (configuration not stated), in assay [1], the max response was -10.5%. Besides, the Potency was 11.9 µM (active) in [5] and 28.2 µM (active) in assay [15]. The Potency entry in assay [11], in [12], in assay [13] and in [14] was “inactive” in each case.

As for `CCCCCN(CCCOC)C(=O)C(CCC(=O)O)NC(=O)c1ccc(Cl)c(Cl)c1` (configuration not stated), the max response in [16] is -3.2%. The Potency entry in [2], in [3], in assay [4], in assay [5], in [6] and in [7] was “inactive” each time. Moreover, the Potency result in assay [8], in assay [9], in [10], in [11], in [12] and in assay [13] was “inactive” each time. In addition, the Potency entry in assay [14] and in [15] was “inactive” in each case.

Consider `CO[C@@H]1[C@@H](OC)[C@H](C)[C@@](O)(CC(=O)O)O[C@H]1[C@H](C)[C@H]1O[C@@]2(CC[C@@](C)([C@H]3CC[C@@](C)([C@@H]4O[C@@H]([C@H]5O[C@](C)(O)[C@H](C)C[C@@H]5C)C[C@@H]4OC4C[C@H](OC)[C@@H](OC)[C@H](C)O4)O3)O2)C[C@H](O)[C@H]1C` (some centres not stated), for which the Potency is 16.4 µM (active) in assay [1]; 6.68 µM (active) in [16]; 2.99 µM (active) in assay [2]; 0.376 µM (active) in assay [4]; 0.211 µM (active) in [5]; 0.596 µM (active) in [6]. Further, the Potency was 0.335 µM (active) in assay [7]; 14.1 µM (active) in assay [9]; 10 µM (active) in assay [11]; 2.82 µM (active) in assay [13]; 6.31 µM (active) in [14]; 1.78 µM (active) in assay [15].

Turning to `NS(=O)(=O)c1cc2c(cc1Cl)CN(C1CCCCC1)C2=O`, the max response in assay [16] was 4.87%. In addition, the outcome in [17] was inactive. Further, the Potency entry in assay [2], in [3], in assay [4], in [5], in [6] and in assay [7] was “inactive” throughout. Besides, the Potency result in assay [8], in [9], in assay [10], in assay [11], in [12] and in assay [13] was “inactive” in each case. Moreover, the Potency result in [14] and in assay [15] was “inactive” throughout.

As to `CCCCCCCCCCCCCCCCCCNC(=O)OC1CCN(C(=O)OC[C@H](COC(=O)N(Cc2cccc[n+]2CC)C(=O)c2ccccc2OC)OC)CC1`, the Potency in assay [1] is 6.51 µM (active); in assay [4] it was 11.9 µM (active); in assay [5], 2.66 µM (active); in assay [6], 6.68 µM (active); in assay [9] it was 15.8 µM (active); in assay [10], 15.8 µM (active). Moreover, the Potency in assay [15] was 28.2 µM (active). In assay [14], the Potency entry was “inactive”.
